Sampled rows, rich in hits. Any-hit rate of the full collection: about 1%.
RECQ1 helicase = RECQ1 (human) helicase inhibition; P46063; RECQ1 DNA unwinding, red fluorescence kinetic read; Potency, µM (titrated, usually from 57.3 µM), inactives show top-dose activity, negative = inhibition, most hits filed as inhibitors; 240,000 tested, 0.54% active; AID 2549;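 note: plate controls were vehicle for no effect and no enzyme for full effect; nearly all actives have a fitted effect of over 30% in size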
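50 nM RECQ1T1 preincubated 15 min with compound in Tris pH 8.0 buffer with MgCl2, DTT, Tween-20 and 2.5 ug/ml poly(dI-dC); started with 200 nM TAMRA/BHQ-2 forked duplex and 2 mM ATP. Unwinding read as fluorescence (525/598 nm), two reads 2 h apart.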
FEN1 inhibitor = human FEN1 inhibition | P39748 | Recombinant FEN1 flap cleavage, fluorescence, 15 min | Potency, µM (doses to about 114 µM), without a hit: top-dose activity change, negative = inhibition, most hits filed as inhibitors | 390,000 tested, 0.35% active | AID 588795; note: % is set by controls: 0 for no effect and ±100 for the full control effect; nearly all actives have a fitted effect of over 65% in size
Target sequence (P39748 whole entry, looked up): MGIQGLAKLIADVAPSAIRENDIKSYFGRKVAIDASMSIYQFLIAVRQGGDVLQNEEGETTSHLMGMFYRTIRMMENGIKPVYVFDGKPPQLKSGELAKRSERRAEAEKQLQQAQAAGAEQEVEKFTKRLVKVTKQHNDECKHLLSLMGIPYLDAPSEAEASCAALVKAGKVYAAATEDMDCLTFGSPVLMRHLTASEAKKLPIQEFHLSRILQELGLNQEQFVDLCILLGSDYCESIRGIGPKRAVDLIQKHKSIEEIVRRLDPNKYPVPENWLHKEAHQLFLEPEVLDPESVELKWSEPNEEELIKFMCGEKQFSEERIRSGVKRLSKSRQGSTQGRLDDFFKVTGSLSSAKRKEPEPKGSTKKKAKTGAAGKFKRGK
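Compounds are tested as a concentration series against 10 nM FEN1; after a 15 min room-temperature preincubation, 50 nM substrate starts cleavage, with plate reads at 0 and 15 min. Normalized responses are fitted by a Hill equation.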
WRN helicase inh-1 = WRN helicase (human) inhibition; AID 651768; 360,000 tested, 0.46% active; Potency, µM (highest dose often 114 µM), inactives show at the top dose activity change, negative = inhibition, actives largely listed as inhibitors; WRN helicase unwinding, fluorescent forked duplex, kinetic; Q14191; note: % is set by controls: 0 for no effect and ±100 for the full control effect; nearly all actives have a fitted effect of over 55% in size
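Kinetic fluorescence helicase assay: unwinding of a quenched forked DNA duplex (100 nM final) with 2 mM ATP final raises red fluorescence (525/598 nm). Compounds sat 15 min at room temperature with 20 nM WRN beforehand.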
BLM helicase inh-1 = blocks DNA unwinding by human BLM helicase | P54132 | recombinant BLM DNA unwinding, fluorescence dequenching | Potency, µM (titrated, usually from 56.1 µM), inactives show at the top dose activity change, negative = inhibition, hits mostly inhibitors | 350,000 tested, 0.2% active;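 note: plate controls were vehicle for no effect and no enzyme for full effect; nearly all actives have a fitted effect of over 35% in size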
APE1 inh = APE1 (human) endonuclease inhibition | 350,000 tested, 0.35% active | Potency, µM (doses to about 65.8 µM), inactives show at the top dose activity change, negative = inhibition, most hits filed as inhibitors | P27695 | AID 2517 | recombinant APE1, TAMRA/BHQ-2 abasic DNA cleavage fluorescence;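 note: plate controls were vehicle for no effect and reference inhibitor for full effect; nearly all actives have a fitted effect of over 55% in size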
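Step 1: APE1 (0.75 nM) with compound, 15 min RT. Step 2: add 50 nM fluorophore/quencher THF duplex. Step 3: three fluorescence reads 60 s apart (525/598 nm); read 3 minus read 1 = reaction progress.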
L3MBTL1 inh = L3MBTL1 (human) inhibition; AlphaScreen L3MBTL1–H3K9me1 peptide binding; Potency, µM (doses to about 57.1 µM), for inactives: at the top dose activity, negative = inhibition, most hits filed as inhibitors; 230,000 tested, 0.66% active; AID 485360; note: % is set by controls: 0 for no effect and ±100 for the full control effect; nearly all actives have a fitted effect of over 60% in size
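First, the protein-peptide complex forms for 30 min at room temperature (L3MBTL1 50 nM, biotinylated H3K9me1 peptide 75 nM). Next, compounds are pin-transferred and incubated 30 min. Finally, AlphaScreen beads are added and read after 30 min.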
WRN helicase inh-2 = confirmation of human WRN helicase inhibitors. Potency, µM (top dose mostly 57.1 µM), inactives show at the top dose activity, negative = inhibition, most hits filed as inhibitors. shares compounds with WRN helicase inh-1. 610 tested, 63% active. WRN helicase DNA unwinding, fluorescence kinetic. AID 720497; note: nearly all actives have a fitted effect of over 65% in size
TO DNA binding = counter-screen for WRN helicase inhibitors: DNA binding; shares compounds with WRN helicase inh-1; thiazole orange DNA binding displacement, fluorescence; Potency, µM (doses to about 57.1 µM), for the others: top-dose activity change, negative = inhibition, actives largely listed as inhibitors; 610 tested, 10% active;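 note: drop in dye fluorescence marks compound binding to DNA; % is set by controls: 0 for no effect and ±100 for the full control effect; nearly all actives have a fitted effect of over 60% in size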
BLM helicase inh-2 = blocks human BLM helicase in WRN counterscreen; shares compounds with WRN helicase inh-1; Recombinant BLM helicase DNA unwinding, red fluorescence; Potency, µM (doses to about 57.1 µM), without a hit: top-dose activity change, negative = inhibition, actives largely listed as inhibitors; 610 tested, 60% active; AID 720503; note: nearly all actives have a fitted effect of over 60% in size
* marks the source's active call; other numbers are inactive results; i = inactive; u = inconclusive; x = no result shown. Calls come from the whole dose curve; as a rule, active = well fitted curve in the direction sought with a large enough effect; inconclusive = small, poorly fitted or top-dose-only effect, or another doubt; inactive = no such curve, though single readings can be large; an effect the other way counts as inactive or inconclusive. Potency is the fitted concentration of half-maximal effect.

SMILES	RECQ1 helicase	FEN1 inhibitor	WRN helicase inh-1	BLM helicase inh-1	APE1 inh	L3MBTL1 inh	WRN helicase inh-2	TO DNA binding	BLM helicase inh-2
COc1ccc(CNC(=O)C2(C)Cc3c(-c4cccc(NC(C)=O)c4)ccnc3O2)cc1OC (stereo not given)	x	x	-1%	x	x	x	x	x	x
Oc1ccc(O)c(Cc2nc3ccccc3[nH]2)c1	i	-21%	89µM*	-4%	-2%	-18%	22µM*	u	6.8µM*
O=C(c1cc(S(=O)(=O)N2CCCC2)c[nH]1)N1CCN(c2cccc(Cl)c2)CC1	x	-12%	x	-9%	x	x	x	x	x
c1cncc(CNc2cc(-c3ccoc3)ncn2)c1	-3%	x	x	-11%	19%	x	x	x	x
N#Cc1ncc(Cc2ccccc2)nc1C#N	x	8%	1.7µM*	-13%	16%	-12%	-10%	-7%	-19%
COc1cccc(NC(=O)Cn2cc(C(=O)c3ccc(F)cc3)c(=O)c3cc(OC)ccc32)c1	x	4%	x	-6%	x	x	x	x	x
COc1ccc(C2=Nc3ccccc3NC(=O)C2N(Cc2ccccc2)C(=O)C2=NNC(=O)CC2)cc1 (stereo not given)	x	x	-4%	x	x	x	x	x	x

Source: PubChem BioAssay
